Source: PubChem (several laboratories)
In the library only some 4% were active in any assay of this set; here they are far more common.
Gli-Sufu block: Gli-Sufu pathway antagonism; Sufu-KO-LIGHT fibroblasts, Gli luciferase reporter luminescence; 0.74% of 340,000 active; inhibition, % at 5 µM;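 active = inhibition above about 55%, limit read from the data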;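 also: 0% = DMSO-treated cells and 100% = wells with medium but no cells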
Shn3 3UTR inh: inhibitors of Schnurri-3 3'UTR reporter in osteoblasts; Clone20 osteoblast Shn3 3'UTR firefly luciferase, 24 h; 0.52% of 360,000 active; AID 588674; inhibition, % at 12.5 µM;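 active = mean inhibition of at least 75% with every replicate also reaching 75%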;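 also: 0% = median of neutral control wells and 100% = pilot-screen positive control compound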
Mdm2 MdmX PPI: inhibitors of human Mdm2/MdmX interaction; O15151+Q00987; SaOS-2 split-luciferase Mdm2/MdmX complementation, luminescence; inhibition, % at 8 µM; 3% of 330,000 active; AID 485346;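 active = inhibition of at least 50% at 8 µM in the primary screen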
Target sequence (O15151 whole entry, looked up): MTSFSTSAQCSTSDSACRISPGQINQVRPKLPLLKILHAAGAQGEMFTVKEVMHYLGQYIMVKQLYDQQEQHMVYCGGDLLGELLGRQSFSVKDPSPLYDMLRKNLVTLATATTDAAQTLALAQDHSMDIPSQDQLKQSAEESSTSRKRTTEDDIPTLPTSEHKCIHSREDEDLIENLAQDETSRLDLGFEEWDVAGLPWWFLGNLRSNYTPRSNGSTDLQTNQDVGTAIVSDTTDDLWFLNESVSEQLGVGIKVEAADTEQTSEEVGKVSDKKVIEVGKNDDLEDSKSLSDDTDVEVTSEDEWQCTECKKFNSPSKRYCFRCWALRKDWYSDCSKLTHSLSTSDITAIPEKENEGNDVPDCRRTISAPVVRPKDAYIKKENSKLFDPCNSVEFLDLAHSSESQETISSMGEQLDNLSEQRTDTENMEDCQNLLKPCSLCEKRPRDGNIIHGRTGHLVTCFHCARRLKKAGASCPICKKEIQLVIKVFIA
Target sequence (Q00987 whole entry, looked up): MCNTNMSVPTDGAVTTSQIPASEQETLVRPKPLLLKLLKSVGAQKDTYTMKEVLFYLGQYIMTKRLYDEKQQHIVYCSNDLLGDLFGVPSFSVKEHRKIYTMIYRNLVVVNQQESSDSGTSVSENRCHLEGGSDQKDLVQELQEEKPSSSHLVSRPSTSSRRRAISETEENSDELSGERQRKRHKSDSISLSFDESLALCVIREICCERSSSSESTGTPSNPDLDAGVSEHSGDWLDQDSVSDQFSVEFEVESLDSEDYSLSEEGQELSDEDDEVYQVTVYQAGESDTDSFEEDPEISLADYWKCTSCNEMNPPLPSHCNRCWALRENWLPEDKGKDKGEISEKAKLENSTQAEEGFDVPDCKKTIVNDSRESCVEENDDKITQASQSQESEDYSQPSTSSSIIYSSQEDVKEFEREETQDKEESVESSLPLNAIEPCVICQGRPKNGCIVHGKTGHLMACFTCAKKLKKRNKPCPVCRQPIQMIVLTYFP
PAX8 inh HTS: lowers PAX8-driven luciferase in RMG-I cells; AID 652154; 1.2% of 360,000 active; RMG-I TPO-luciferase reporter, SteadyGlo, 24 h; inhibition, % at 12.6 µM;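 active = mean replicate inhibition at least 60% with every replicate also reaching 60%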;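 also: luciferase light reporting Pax8 driven TPO promoter activity; plate controls were median of neutral control wells for no effect and mitoxantrone controls for full effect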
Beta cell apopt: blocks beta cell apoptosis; INS-1E cytokine-induced death, ATP luminescence, 48 h; percent of positive-control rescue, neutral wells zero; protection from apoptosis, % (test concentration not listed); 0.8% of 300,000 active; AID 435005;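 active = Every replicate reaches about 75%, or at least half do and their mean reaches it too, limit read from the data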;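 also: 0% = cytokine-treated negative control wells and 100% = positive control rescue; higher means more ATP so stronger rescue from cytokine killing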
CSC inhib: blocks cancer stem cells. AID 2717. inhibition, % at 7.5 µM. 1.1% of 300,000 active. cancer stem cell-like cells viability, luminescence; in the data active = inhibition above about 75%; tested in HMLE shEcad cells
Mdm2 MdmX conf: confirmation of human Mdm2/MdmX interaction inhibitors. inhibition, % at 8 µM. 55% of 10,000 active. AID 489028. shares compounds with Mdm2 MdmX PPI. Mdm2-MdmX binding, luminescent assay; in the data active = inhibition above about 40%
FLuc counter: inhibits full-length luciferase, flagging false Mdm2/MdmX hits; shares compounds with Mdm2 MdmX PPI; SaOS-2 full-length luciferase counterscreen, luminescence; inhibition, % at 8 µM; 77% of 6,200 active; AID 504607;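 active = mean inhibition at 8 µM reaching about 37%, which flags the compound as non-specific, limit read from the data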;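 also: p53-null SaOS-2 cells with luciferase driven by a doxycycline-inducible promoter; compound on cells about two nights before reading with doxycycline added after day one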
Gli-Sufu confirm: confirmation of Gli-SUFU pathway antagonists | Sufu-KO-LIGHT cells, Gli luciferase reporter, luminescence | shares compounds with Gli-Sufu block | inhibition, % at 5 µM | 40% of 2,500 active | AID 602428;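 active = mean inhibition at 5 µM reaching about 45%, limit read from the data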;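 also: plate controls were DMSO-treated cells for no effect and wells lacking cells for full effect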
Gli cytotox: cytotoxic in Gli-SUFU antagonist counter-screen | shares compounds with Gli-Sufu block | Sufu-KO-LIGHT cells cytotoxicity, ATP luminescence | 32% of 2,500 active | cytotoxicity, % at 5 µM;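 active = mean cytotoxicity at 5 µM above about 25%, limit read from the data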;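 also: cells exposed to compound overnight for roughly 16 to 18 hours; plate controls were DMSO wells with cells for no effect and medium without cells for full effect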
Wnt3a counter: Wnt3a reporter inhibition counter-screen | shares compounds with Gli-Sufu block | Wnt-LIGHT cells, Wnt3a-driven luciferase reporter, luminescence | inhibition, % at 6.25 µM | 20% of 2,500 active;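 active = mean inhibition above about 25%, limit read from the data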
* marks the source's active call; other numbers are inactive results.

`Cc1[nH]n(-c2nc(-c3ccc(Cl)cc3)cs2)c(=O)c1N=Nc1ccc(O)cc1` gave Gli-Sufu block 70*, Shn3 3UTR inh 90*, Mdm2 MdmX PPI 63*, PAX8 inh HTS -4, Beta cell apopt 52, CSC inhib -2, Mdm2 MdmX conf 36, FLuc counter 83*, Gli-Sufu confirm 71*, Gli cytotox 35* and Wnt3a counter 29*.
For COc1ccc(/C=C2/SC(=S)N(CCCC(=O)Nc3cccc(O)c3)C2=O)cc1 the results were Gli-Sufu block 62*, Shn3 3UTR inh 3, Mdm2 MdmX PPI 83*, PAX8 inh HTS 77*, Beta cell apopt -6, Mdm2 MdmX conf 43*, FLuc counter 29, Gli-Sufu confirm 58*, Gli cytotox 0 and Wnt3a counter -21.
`O=C(N/N=C\c1cc(Br)ccc1O)c1ccc(S(=O)(=O)N2CCCCC2)cc1` gave Gli-Sufu block 77*, Shn3 3UTR inh 91*, Mdm2 MdmX PPI 70*, PAX8 inh HTS 11, Beta cell apopt 100*, CSC inhib 104*, Mdm2 MdmX conf 75*, FLuc counter 21, Gli-Sufu confirm 76*, Gli cytotox 30* and Wnt3a counter 74*.
For CC(C)(C)OC(=O)CNC(=O)c1nc[nH]c1C(=O)NCc1ccc(CNC(=O)OC(C)(C)C)cc1 the results were Gli-Sufu block 17, Shn3 3UTR inh 53, Mdm2 MdmX PPI 12, PAX8 inh HTS 4, Beta cell apopt 23 and CSC inhib -1.
`COc1ccc(NC(=O)Nc2ccc3c(c2)C(=O)N([C@H](C)CO)C[C@H](C)[C@@H](CN(C)C(=O)C2CCCCC2)OCCCC[C@@H](C)O3)cc1` gave PAX8 inh HTS -15.
`COc1cc(C2c3cc4c(cc3C(OC3OC5COC(c6cccs6)OC5C(O)C3O)C3COC(=O)C23)OCO4)cc(OC)c1O` (stereo not drawn) gave Gli-Sufu block 82*, Shn3 3UTR inh 94*, Mdm2 MdmX PPI 94*, PAX8 inh HTS 69*, Beta cell apopt 94*, CSC inhib 101*, Mdm2 MdmX conf 88*, FLuc counter 22, Gli-Sufu confirm 81*, Gli cytotox 72* and Wnt3a counter 57*.
N#C/C(=C/c1ccc(Br)o1)C(N)=O was read as Gli-Sufu block 5, Mdm2 MdmX PPI 23, Beta cell apopt 0 and CSC inhib 0.
`COC(=O)c1ccc2nc(C)cc(Nc3ccccc3C)c2c1` gave Gli-Sufu block 11, Shn3 3UTR inh 10, Mdm2 MdmX PPI 11, PAX8 inh HTS 14, Beta cell apopt 6 and CSC inhib -11.
For CCN(CC)CCNC(=O)C(=O)Nc1cc2c3c(c1)CC(=O)N3CCC2 the results were Gli-Sufu block -25, Shn3 3UTR inh 0, Mdm2 MdmX PPI -1, PAX8 inh HTS 1, Beta cell apopt -2 and CSC inhib 2.
Cc1ccsc1CNc1ncnc2ccc(-c3c(C)noc3C)cc12 was read as Gli-Sufu block 53, Shn3 3UTR inh 36, Mdm2 MdmX PPI 94*, PAX8 inh HTS -42, Beta cell apopt -12, CSC inhib 9, Mdm2 MdmX conf 69*, FLuc counter 52*, Gli-Sufu confirm 62*, Gli cytotox 25* and Wnt3a counter -3.
`CS(=O)(=O)NCCCNc1ccc(C(F)(F)F)cc1[N+](=O)[O-]` gave Gli-Sufu block 2, Mdm2 MdmX PPI -1, PAX8 inh HTS -6, Beta cell apopt 1 and CSC inhib -9.
`Cc1ccc2c(c1)=N/C(=N\c1[nH]c(O)c3ccccc13)N=2` gave Shn3 3UTR inh -20 and PAX8 inh HTS -20.
CCOC(=O)/C(C#N)=C\c1cccnc1 was read as Gli-Sufu block -1, Shn3 3UTR inh -12, Mdm2 MdmX PPI 5, PAX8 inh HTS 4 and Beta cell apopt -8.
Screening CCN(CC(=O)NCc1cccs1)C(=O)/C=C/c1cc(Br)ccc1OC(F)F returned Gli-Sufu block 54, Shn3 3UTR inh 0, Mdm2 MdmX PPI -20, PAX8 inh HTS 3, Beta cell apopt -1, CSC inhib -12, Gli-Sufu confirm 35, Gli cytotox 13 and Wnt3a counter -8.
O=c1[nH]c(Nc2nc3ccccc3o2)nc2c1CCCC2 was read as Gli-Sufu block 62*, Shn3 3UTR inh 80, Mdm2 MdmX PPI 100*, Beta cell apopt 42, CSC inhib 70, Mdm2 MdmX conf 75*, FLuc counter 79*, Gli-Sufu confirm 64*, Gli cytotox 39* and Wnt3a counter 44*.
Screening Nc1nc(Cl)cc(N2CCC(c3cc(-c4ccc(Cl)cc4)n[nH]3)CC2)n1 returned Gli-Sufu block 74*, Shn3 3UTR inh 81*, Mdm2 MdmX PPI 84*, Beta cell apopt 104*, CSC inhib 70, Mdm2 MdmX conf -1, Gli-Sufu confirm 78*, Gli cytotox 19 and Wnt3a counter 68*.
Screening CCN1CCN(/C=N/c2nc3c(s2)CCCC3)CC1 returned Gli-Sufu block 53, Shn3 3UTR inh 45, Mdm2 MdmX PPI 57*, Mdm2 MdmX conf 73*, FLuc counter 91*, Gli-Sufu confirm 70*, Gli cytotox 22 and Wnt3a counter 80*.
Screening CCCNC(=O)Nc1ccc2c(c1)OC[C@@H](C)N(C(=O)C1CC1)C[C@H](C)[C@@H](OC)CN(C)C2=O returned PAX8 inh HTS -9.
C[C@H](CO)N1C[C@H](C)[C@H](CN(C)C(=O)Nc2ccc(F)cc2)OCCCC[C@H](C)Oc2ccc(NC(=O)NC3CCCCC3)cc2C1=O was read as PAX8 inh HTS 2.
For C=CCn1c(O)c(N=NC(=S)Nc2ccccc2F)c2cc(S(=O)(=O)N3CCOCC3)ccc21 the results were Gli-Sufu block 64*, Shn3 3UTR inh inconclusive, Mdm2 MdmX PPI 64*, PAX8 inh HTS 49, Beta cell apopt 28, CSC inhib -14, Mdm2 MdmX conf 44*, FLuc counter 50*, Gli-Sufu confirm 56*, Gli cytotox 29* and Wnt3a counter -23.
